# System: TDF
# Assay: H1.0 immunofluorescence intensity relative to DMSO (% of DMSO); higher = stronger H1.0 induction, active = 120 or more
# Settings: concentration: 10 µM; 24 h
# Summary of the method: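 In 384-well plates holding 800 HCC1569 or TDF cells per well in RPMI with 10% FBS, compounds were tested at 10 µM for 24 h at 37 °C in triplicate. Fixation used 3.7% formaldehyde. Staining used a rabbit anti-H1.0 antibody with an AlexaFluor 647 secondary, plus DAPI. Each value, H1.0 nuclear intensity or cell number, is a median of replicates shown as percent of the plate control, and HCC1569 values were smoothed for positional effects.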
# 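Also: TDF is a line of transformed human dermal fibroblasts of mesenchymal origin.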
row,Compound,H1.0 immunofluorescence intensity
1,CCCCCC=CCC=CCC(O)C=CC=CCCCC(=O)O (stereo unspecified),96.8 (inactive)
2,CN(C)C1C(=O)C(C(N)=O)=C(O)C2(O)C(=O)C3=C(O)c4c(O)ccc(Cl)c4C(O)C3CC12.Cl (stereo unspecified) [Demeclocycline hydrochloride],99.7 (inactive)
3,CCCCc1oc2ccccc2c1C(=O)c1cc(I)c(OCCN(CC)CC)c(I)c1.Cl [Amiodarone.HCl],93.8 (inactive)
4,Cl.Cl.N=C(N)c1ccc(N)cc1 [4-Aminobenzamidine dihydrochloride],92.2 (inactive)
5,CCN(CC)C(=O)C(C#N)=Cc1cc(O)c(O)c([N+](=O)[O-])c1 [Entacapone],95.3 (inactive)
6,CC1OC(OC2C(O)CC(OC3C(O)CC(OC4CCC5(C)C(CCC6C5CCC5(C)C(C7=CC(=O)OC7)CCC65O)C4)OC3C)OC2C)CC(O)C1O (stereo unspecified) [Digitoxin],127 (active)
7,C1CCN2CC3CC(CN4CCCCC34)C2C1.O.O.O.O.O.O=S(=O)(O)O (stereo unspecified),107 (inactive)
8,CCCCCCCCCCCC(CC1OC(=O)C1CCCCCC)OC(=O)C(CC(C)C)NC=O (stereo unspecified) [Tetrahydrolipistatin],99.2 (inactive)
9,"CCCCCC(=O)CCC1C(O)CC(O)C1CC=CCCCC(=O)O (stereo unspecified) [13,14-Dihydro-15-keto-prostaglandin F2a]",90.1 (inactive)
10,Cc1nc2sccn2c(=O)c1CCN1CCC(=C(c2ccccc2)c2ccc(F)cc2)CC1 [Diacylglycerol kinase inhibitor I],96 (inactive)
11,Cc1oncc1C(=O)Nc1ccc(C(F)(F)F)cc1 [Leflunomide],97.1 (inactive)
12,COC(=O)Nc1nc2ccc(C(=O)c3ccccc3)cc2[nH]1 [Mebendazol],188 (active)
13,Cn1c(=O)c2c(nc(C=Cc3cccc(Cl)c3)n2C)n(C)c1=O [8-(3-Chlorostyryl)caffeine],100 (inactive)
14,Cc1cc(C(C)(C)C)c(O)c(C(C)(C)C)c1,90.4 (inactive)
15,"CC(C)=CCC(OC(=O)C=C(C)C)C1=CC(=O)c2c(O)ccc(O)c2C1=O (stereo not drawn) [Shikonin beta,beta-dimethylacrylate]",109 (inactive)
16,COc1ccc(-c2cc(=S)ss2)cc1 [Anethole trithione],98.2 (inactive)

row,Compound,H1.0 immunofluorescence intensity
1,Cc1cc(Nc2nc(-c3ccccc3)nc3ccccc23)n[nH]1 [GSK-3 Inhibitor XIII],112 (inactive)
2,CCC=CCC=CCC=CCCCCCCCC(=O)O [Linolenic acid],101 (inactive)
3,Cc1ccc(F)cc1C(=O)Nc1ccc(C(=O)N2Cc3cccn3Cc3ccccc32)c(Cl)c1,93.2 (inactive)
4,"COc1ccc2cc(C(C)C(=O)[O-])ccc2c1.[Na+] (single isomer, unassigned; (-)) [(-)-Naproxen sodium]",96.1 (inactive)
5,O=C(NC(CO)C(O)c1ccc([N+](=O)[O-])cc1)C(Cl)Cl (stereo unspecified) [Chloramphenicol],93.1 (inactive)
6,COc1cc(C=CC(=O)CC(=O)C=Cc2ccc(O)c(OC)c2)ccc1O [Curcumin],106 (inactive)
7,COC(=O)/C=C/c1cccc(N(Cc2ccc(-c3ccc(N(C)C)cc3)cc2)C(=O)C2CCCCC2)c1,90.7 (inactive)
8,Oc1cc2c(cc1O)CN(C(=S)NCCc1ccc(Cl)cc1)CCC2 [Capsazepine],91.8 (inactive)
9,O=C(NC(NC(=S)Nc1ccc(F)c([N+](=O)[O-])c1)C(Cl)(Cl)Cl)C(c1ccccc1)c1ccccc1 (stereo unspecified) [ATM/ATR Kinase Inhibitor],112 (inactive)
10,COCCc1ccc(OCC(O)CNC(C)C)cc1 (stereo unspecified) [Metoprolol],102 (inactive)
11,O=C1CCc2cc(OCCCCc3nnnn3C3CCCCC3)ccc2N1 [Cilostazol],90.2 (inactive)
12,CCCCCC(O)C=CC1C2CC(CO2)C1CC=CCCCC(=O)O (stereo unspecified),93.7 (inactive)
13,COc1cccc2c1C(=O)c1c(O)c3c(c(O)c1C2=O)CC(O)(C(=O)CO)CC3OC1CC(N)C(O)C(C)O1.Cl (stereo unspecified) [Doxorubicin.HCl],132 (active)
14,Cc1cc2ncc(-c3ccccc3)nc2cc1C,96 (inactive)
15,CCCCCCCCC=CCCCCCCCCCCCCC(=O)O [14(E)-Tricosenoic acid],93.3 (inactive)
